This is an account of results in PubChem BioAssay.

Values joined by “and” are separate entries in the source; they are usually repeats but may differ in a detail not shown here. Equal entries are not always repeated. Records with an inconclusive call do not appear. Active and inactive are the calls of the source.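 The calls were made as follows, unless noted: active = normalized viability below 100% at a tested concentration; inactive = the rest.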

Test [1] is described as follows: growth inhibition of DIPG glioma cells, dose response, cell-based, SU-DIPG-XVII, MIPE5.0, CellTiter-Glo, qHTS (AID 1347060; cut-off not given, nearly all actives have AC50 up to about 26 µM;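 also: cells exposed to compound for 48 hours before viability readout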). Particulars: SU-DIPG-XVII viability, CellTiter-Glo ATP luminescence.
Test [2] can be described thus: growth inhibition of DIPG glioma cells, dose response, cell-based, SU-DIPG-XIII, MIPE4.0, CellTiter-Glo, qHTS (AID 1347061; cut-off not given, nearly all actives have AC50 up to about 37 µM;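 also: cells exposed to compound for 48 hours before readout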). Particulars: SU-DIPG-XIII viability, CellTiter-Glo ATP luminescence. (In general: ATP-based viability assays read luminescence as a measure of living cells.)
Test [3] can be described thus: growth inhibition of DIPG glioma cells, dose response, cell-based, SU-DIPG-XIII, MIPE5.0, CellTiter-Glo, qHTS (AID 1347064; cut-off not given, nearly all actives have AC50 up to about 23 µM;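 also: cells exposed to compound for 48 hours before the viability read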). Particulars: SU-DIPG-XIII viability, CellTiter-Glo ATP luminescence.
Test [4] is described as follows: viability loss in pontine glioma line – cell-based, SU-DIPG-XXV, MIPE5.0, CellTiter-Glo, qHTS, dose response (AID 1347065; cut-off not given, nearly all actives have AC50 up to about 26 µM;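 also: cells exposed to compound for 48 hours before ATP readout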). The following applies: CellTiter-Glo ATP luminescence.
The nature of test [5]: JHH-DIPG-1 glioma cell viability, MIPE5.0 library, CellTiter-Glo luminescence, qHTS (AID 1347067; cut-off not given, nearly all actives have AC50 up to about 26 µM;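 also: cells exposed to compound for 48 hours before readout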). The following applies: JHH-DIPG-1 glioma viability, CellTiter-Glo ATP luminescence.
Test [6] is described as follows: SU-DIPG-XXV glioma cell viability, MIPE5.0 library, qHTS (AID 1347068; cut-off not given, nearly all actives have IC50 up to about 30 µM). A general note: Quantitative high-throughput screening tests each substance at several concentrations.
The nature of test [7]: sensitizers of A549 cells to miR-34 induction, primary screen, imaging, A549 dox-inducible miR-34, nuclei and caspase counts (AID 1347080;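 active = compounds whose cell count with miR-34 switched on is under 0.7 times the count with it off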). The following applies: A549 miR-34 inducible, Hoechst nuclei count, 48 h.
A short description of test [8]: modifiers of HSF1 nuclear foci, imaging, Selleck Cancer Library (AID 1347162; in the data active = plate-normalised HSF1 focus index below about 0.46). Particulars: human cells, at 10 µM; SSMD: measured here: HSF1 foci SSMD mean; cell count: measured here: cell number; plate-normalised HSF1 focus index: stronger effect = lower value.
Test [9] is described as follows: survival rescue of mitochondrial mutant cells in low glucose, primary screen, MELAS cybrids, Rieske KO mouse fibroblasts, CellTiter-Glo (AID 1508586;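 active = mean z-score across replicates of 1.96 or higher in either the MELAS or the Rieske mutant cell line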;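 also: z relative to plate mean and SD of compound and empty wells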).
A short description of test [10]: ovarian cancer cell viability with rucaparib, profiling panel, oncology-focused library, rucaparib conditional (AID 1508598). Particulars: patient-derived ovarian cancer cells, CellTiter-Glo viability, 144 h, stronger effect = lower value.
Test [11] is described as follows: SU-DIPG-VI glioma cell viability, MIPE4.0 library, CellTiter-Glo luminescence, qHTS (AID 1347066; cut-off not given, nearly all actives have AC50 up to about 30 µM;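 also: cells exposed to compound for 48 hours before readout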). The following applies: CellTiter-Glo ATP luminescence.
The nature of test [12]: growth inhibition of DIPG glioma cells, dose response, cell-based, SU-DIPG-IV, MIPE4.0, CellTiter-Glo, qHTS (AID 1347063; cut-off not given, nearly all actives have AC50 up to about 30 µM;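 also: compound exposure lasted 48 hours before the viability readout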). The following applies: SU-DIPG-IV viability, CellTiter-Glo ATP luminescence.
The mark [13] stands for this setting: stronger effect = lower value, cell number ratio, induced over uninduced.
[14] abbreviates: measured here: relative caspase fold change +Dox/-Dox.
The mark [15] stands for this setting: measured here: total cells with miR-34 induction, stronger effect = lower value.
The mark [16] stands for this setting: measured here: total cells without miR-34 induction.

One may read the AC50 as the concentration at which the activity in the assay is half-maximal. In general, viability refers to a read-out of living cells in per cent, often relative to untreated cells. As to `CC(C)(C)c1cc(NC(=O)Nc2ccc(-c3cn4c(n3)sc3cc(OCCN5CCOCC5)ccc34)cc2)no1`, the AC50 in test [1] is 23.5 µM (active); in test [3] it was 14.8 µM (active); in test [4], 16.6 µM (active); in test [5], 20.9 µM (active). Moreover, the call in [2] and in test [6] was inactive. Also, the fold change is 1 (inactive) in test [7] (setting [13]) and 0.781 in [7] (setting [14]). For the same compound, the cell count stood at 6520 in test [7] (setting [15]), 6510 in [7] (setting [16]) and 7630 in test [8]. Moreover, the SSMD in test [8] turned out to be 0.734. Moreover, the plate-normalised HSF1 focus index in test [8] was 1.05 (inactive). In addition, the z-score in test [9] (MELAS cybrid survival, CellTiter-Glo 48 h, stronger effect = higher value) was 4.33 (active); in [9] (Rieske KO mouse fibroblast survival, CellTiter-Glo 72 h), -2.86. The viability in test [10] (at 0.000305 µM, OCI-C5x cells, with rucaparib 10 µM, 100% = cells with rucaparib alone) is 105% (inactive); in test [10] (at 0.000305 µM, OCI-C5x cells, without rucaparib) it was 104% (inactive); in [10] (at 0.000305 µM, OCI-P5x cells, with rucaparib 20 µM, 100% = cells with rucaparib alone) it was 87.1% (active); in [10] (at 0.000305 µM, OCI-P5x cells, without rucaparib) it was 82.2% (active); in [10] (at 0.00122 µM, OCI-C5x cells, with rucaparib 10 µM, 100% = cells with rucaparib alone) it was 112% (inactive); in test [10] (at 0.00122 µM, OCI-C5x cells, without rucaparib) it was 95% (active). In addition, the viability is 93.1% (active) in test [10] (at 0.00122 µM, OCI-P5x cells, with rucaparib 20 µM, 100% = cells with rucaparib alone); 87% (active) in [10] (at 0.00122 µM, OCI-P5x cells, without rucaparib); 105% (inactive) in [10] (at 0.00488 µM, OCI-C5x cells, with rucaparib 10 µM, 100% = cells with rucaparib alone); 88.6% (active) in test [10] (at 0.00488 µM, OCI-C5x cells, without rucaparib); 91.7% (active) in test [10] (at 0.00488 µM, OCI-P5x cells, with rucaparib 20 µM, 100% = cells with rucaparib alone); 93.5% (active) in test [10] (at 0.00488 µM, OCI-P5x cells, without rucaparib). Moreover, the viability was 107% (inactive) in test [10] (at 0.0195 µM, OCI-C5x cells, with rucaparib 10 µM, 100% = cells with rucaparib alone); 101% (inactive) in [10] (at 0.0195 µM, OCI-C5x cells, without rucaparib); 103% (inactive) in test [10] (at 0.0195 µM, OCI-P5x cells, with rucaparib 20 µM, 100% = cells with rucaparib alone); 93.7% (active) in test [10] (at 0.0195 µM, OCI-P5x cells, without rucaparib); 111% (inactive) in test [10] (at 0.0781 µM, OCI-C5x cells, with rucaparib 10 µM, 100% = cells with rucaparib alone); 112% (inactive) in [10] (at 0.0781 µM, OCI-C5x cells, without rucaparib). Also, the viability in [10] (at 0.0781 µM, OCI-P5x cells, with rucaparib 20 µM, 100% = cells with rucaparib alone) is 86.7% (active); in test [10] (at 0.0781 µM, OCI-P5x cells, without rucaparib), 90.6% (active); in test [10] (at 0.313 µM, OCI-C5x cells, with rucaparib 10 µM, 100% = cells with rucaparib alone), 115% (inactive); in test [10] (at 0.313 µM, OCI-C5x cells, without rucaparib), 108% (inactive); in test [10] (at 0.313 µM, OCI-P5x cells, with rucaparib 20 µM, 100% = cells with rucaparib alone), 82.2% (active); in test [10] (at 0.313 µM, OCI-P5x cells, without rucaparib) it was 99% (active). The viability is 108% (inactive) in [10] (at 1.25 µM, OCI-C5x cells, with rucaparib 10 µM, 100% = cells with rucaparib alone); 128% (inactive) in [10] (at 1.25 µM, OCI-C5x cells, without rucaparib); 83.4% (active) in [10] (at 1.25 µM, OCI-P5x cells, with rucaparib 20 µM, 100% = cells with rucaparib alone); 87.4% (active) in test [10] (at 1.25 µM, OCI-P5x cells, without rucaparib); 100% (inactive) in test [10] (at 5 µM, OCI-C5x cells, with rucaparib 10 µM, 100% = cells with rucaparib alone); 107% (inactive) in [10] (at 5 µM, OCI-C5x cells, without rucaparib). Moreover, the viability in [10] (at 5 µM, OCI-P5x cells, with rucaparib 20 µM, 100% = cells with rucaparib alone) was 31.2% (active); in test [10] (at 5 µM, OCI-P5x cells, without rucaparib) it was 70.6% (active).
`C/C=C/C/C=C/CCC(=O)[C@H]1O[C@H]1C(N)=O`: the AC50 in [1] is 20.9 µM (active); in [3], 20.9 µM (active); in [5], 23.5 µM (active). For the same compound, the outcome in [2] and in [11] was inactive. Further, the fold change was 0.809 (inactive) and 1.05 (inactive) in [7] (setting [13]); 2.34 and 1.07 in test [7] (setting [14]). Also, the cell count in test [7] (setting [15]) is 532 and 6420; in test [7] (setting [16]) it was 658 and 6130.
On to `Cc1ccc(S(=O)(=O)Nc2cc(Cl)ccc2C(=O)Nc2nc(-c3ccccc3)cs2)cc1`, for which the AC50 in test [1] was 7.42 µM (active); in test [2], 10.5 µM (active); in test [12], 16.6 µM (active); in test [4] it was 8.33 µM (active); in [11] it was 5.26 µM (active); in [5], 1.05 µM (active).
For the compound `C[C@@H](NC(=O)c1ncnc(N)c1Cl)c1ncc(C(=O)Nc2cc(C(F)(F)F)c(Cl)cn2)s1`, the AC50 in test [1] is 16.6 µM (active); in test [2], 18.7 µM (active); in test [3], 14.8 µM (active); in test [5], 5.9 µM (active). Moreover, the outcome in test [11] and in test [6] was inactive.
